Experimental data from PubChem BioAssay (Tox21).
Results filed as inconclusive are left out. Calls of active or inactive are those of the source. Unless noted, calls come from the whole dose curve.

How the values were obtained:
[1] = Nuclear factor erythroid 2-related factor 2/antioxidant responsive element (Nrf2/ARE) small molecule agonists: qHTS cell viability counter screen in human keratinocytes (AID 1919968; active = well fitted curve in the direction sought with a large enough effect in the repeat runs; an effect the other way counts as inactive or inconclusive; note: nearly all actives have a fitted effect of over 55% in size; note: potency is the fitted concentration of half-maximal effect)
How it was run: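 KeratinoSens cells (HaCaT keratinocytes stably carrying an ARE-luciferase reporter) were seeded at 1,500 cells/well and rested 5 h at 37 C/5% CO2. They were then exposed to compounds in DMSO for 23 h. Viability was read by CellTiter-Fluor fluorescence after 1 h.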

[2] = Nuclear factor erythroid 2-related factor 2/antioxidant responsive element (Nrf2/ARE) small molecule agonists: luciferase reporter gene qHTS assay in human keratinocytes (AID 1919969); note: nearly all actives have a fitted effect of over 35% in size; note: potency is the fitted concentration of half-maximal effect
[3] = molecular target: Gonadotropin-releasing hormone receptor (Homo sapiens) (UniProt P30968); assay: Human gonadotropin-releasing hormone receptor (GnRHR) small molecule agonists, calcium flux assay in GnRHR-HEK293 cells (AID 1920063); note: nearly all actives have a fitted effect of over 35% in size
How it was run: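 HEK293 cells stably expressing human GnRHR were plated 18 h at 37 °C, loaded with calcium dye 1 h at 37 °C, then given compound in agonist mode; fluorescence (Ex/Em 480/540) read kinetically for 3 min at 1 s intervals.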

[4] = molecular target: KiSS-1 receptor (Homo sapiens) (UniProt Q969F8); assay: Human kisspeptin (KISS1R) small molecule agonists, calcium flux assay in KISS1R-HEK293 cells (AID 1920064; active = well fitted curve in the direction sought with a large enough effect in the repeat runs; an effect the other way counts as inactive or inconclusive)
How it was run: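 HEK293 cells stably expressing human KISS1R were plated 18 h at 37 °C, loaded with calcium dye for 1 h at 37 °C, then given compound by pin tool. Fluorescence (Ex/Em 480/540) was read kinetically for 3 min.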

[5] = G protein-coupled receptor (GPCR) small molecule agonists, calcium flux assay: HEK293 wild type cell line counter screen (AID 1920065)
How it was run: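 Cells were plated and cultured 18 h at 37 C/5% CO2, then loaded with calcium dye for 1 h at 37 C. Compounds in DMSO were pin-transferred in agonist mode, and fluorescence (Ex/Em 480/540) was read kinetically for 3 min at 1 s intervals.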

[6] = p53 small molecule agonists, cell-based qHTS assay with human liver microsomes (AID 1963577);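 note: p53 response element beta-lactamase reporter cells with liver microsomes plus NADPH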
How it was run: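 Reporter activation was measured by LiveBLAzer fluorescence intensity in p53RE-bla cells, which had been exposed to compounds for 16 h at 37 C alongside 0.5 mg/mL human liver microsomes and 0.5 mg/mL NADPH (final concentrations).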

[7] = p53 small molecule agonists, cell-based qHTS assay with rat liver microsomes (AID 1963578)
How it was run: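 Compound in DMSO added to p53RE-bla cells 5 h post-plating; rat microsomes/NADPH 0.5 mg/mL final; 16 h, 37 C; LiveBLAzer 2 h RT.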

[8] = p53 small molecule agonists, cell-based qHTS assay with human liver microsomes: qHTS cell viability counter screen (AID 1963579); note: nearly all actives have a fitted effect of over 45% in size; note: potency is the fitted concentration of half-maximal effect
How it was run: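 HLM-supplemented (0.5 mg/mL final) and NADPH-supplemented (0.5 mg/mL final) p53RE-bla cultures, 4,000 cells per well, were dosed with compounds in DMSO for 16 h at 37 C; luminescent ATP detection (CellTiter-Glo, 30 min, room temperature) quantified surviving cells.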

[9] = p53 small molecule agonists, cell-based qHTS assay with rat liver microsomes: qHTS cell viability counter screen (AID 1963580); note: nearly all actives have a fitted effect of over 45% in size; note: potency is the fitted concentration of half-maximal effect
How it was run: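 Viability is assessed in parallel with the p53 reporter read: HCT-116 p53RE-bla cells receive compounds plus rat microsomes and NADPH (0.5 mg/mL final apiece), incubate 16 h at 37 C, and then CellTiter-Glo luminescence is recorded.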

[10] = p53 small molecule agonists, cell-based qHTS assay: qHTS cell viability counter screen (AID 1963581); note: nearly all actives have a fitted effect of over 45% in size; note: potency is the fitted concentration of half-maximal effect
How it was run: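 p53RE-bla HCT-116 cells were exposed to compounds for 16 h at 37 C; after the beta-lactamase FRET read in the same wells, CellTiter-Glo was added and luminescence (intracellular ATP) read after 30 min at room temperature.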

[11] = molecular target: 5-hydroxytryptamine receptor 2A (Homo sapiens) (UniProt P28223); assay: 5-hydroxytryptamine receptor 2A (HTR2A) small molecule antagonists, cell-based qHTS assay (AID 1963586); note: nearly all actives have a fitted effect of over 45% in size; note: potency is the fitted concentration of half-maximal effect
How it was run: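 Antagonist-mode intracellular calcium assay: DOI (4 nM) added after 5 min compound pre-incubation at room temperature to dye-loaded HTR2A-CHO cells. Fluorescence followed for 3 min, sampled every second.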

[12] = molecular target: 5-hydroxytryptamine receptor 2A (Homo sapiens) (UniProt P28223); assay: 5-hydroxytryptamine receptor 2A (HTR2A) small molecule agonists, cell-based qHTS assay (AID 1963587); note: nearly all actives have a fitted effect of over 30% in size; note: potency is the fitted concentration of half-maximal effect
How it was run: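 CHO cells stably expressing human HTR2A, plated 18 h, loaded with calcium dye 1 h at 37 C. Agonist mode: compounds added and intracellular calcium fluorescence recorded kinetically for 2 min at 1 sec intervals.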

[13] = molecular target: Muscarinic acetylcholine receptor M1 (Homo sapiens) (UniProt P11229); assay: Cholinergic receptor muscarinic 1 (CHRM1) small molecule antagonists, cell-based qHTS assay (AID 1963588); note: nearly all actives have a fitted effect of over 40% in size; note: potency is the fitted concentration of half-maximal effect
How it was run: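 CHRM1-CHO calcium-flux assay, antagonist mode. Cells were seeded 18 h, dye-loaded 1 h at 37 C and given compound for 5 min at RT, then acetylcholine was added at 50nM. FDSS fluorescence was read 3 min; 15 concentrations, three runs.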

[14] = molecular target: Muscarinic acetylcholine receptor M1 (Homo sapiens) (UniProt P11229); assay: Cholinergic receptor muscarinic 1 (CHRM1) small molecule agonists, cell-based qHTS assay (AID 1963589); note: nearly all actives have a fitted effect of over 35% in size; note: potency is the fitted concentration of half-maximal effect
How it was run: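 CHO cells stably expressing human CHRM1, seeded 18 h at 37 C/5% CO2, dye-loaded 1 h at 37 C, then given compound in agonist mode; intracellular calcium fluorescence read kinetically at 1 s intervals. Fifteen concentrations, three independent runs.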

[15] = molecular target: Beta-2 adrenergic receptor (Homo sapiens) (UniProt P07550); assay: Adrenergic beta2 receptor (ADRB2) small molecule antagonists, cell-based qHTS assay (AID 1963592); note: nearly all actives have a fitted effect of over 50% in size; note: potency is the fitted concentration of half-maximal effect
How it was run: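 Cells (CHO, stable ADRB2 overexpression) incubated 18-20hr at 37C; compounds added from DMSO; agonist mix (1nM isoproterenol, 100uM IBMX, 25uM Ro-20-1724) added; 0.5hr RT; d2-cAMP and anti-cAMP-cryptate added; 1hr RT; 665/615 nm read.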

[16] = molecular target: D(2) dopamine receptor (Homo sapiens) (UniProt P14416); assay: Dopamine D2 receptor (DRD2) small molecule agonists, cell-based qHTS assay (AID 1963594); note: nearly all actives have a fitted effect of over 35% in size
How it was run: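 HEK293 cells stably expressing human DRD2, pre-treated with PDE inhibitor Ro20-1724 (0.1 mM final) and compound 10 min at room temperature, then stimulated with NKH477 (200nM […]) for 30 min. cAMP read by HTRF (665/620 nm).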

[17] = cAMP Responsive Elements (CRE) small molecule agonists, cell-based qHTS assay (AID 1963590)
How it was run: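 CRE-bla HEK 293T cells in DMEM with 10% dialyzed FBS, NEAA, pyruvate and 25 mM HEPES were plated 18 h at 37 C/5% CO2, then exposed to compounds in DMSO for 3 h before LiveBLAzer B/G FRET substrate addition.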

[18] = cAMP Responsive Elements (CRE) small molecule antagonists, cell-based qHTS assay (AID 1963591; active = well fitted inhibition curve with a large enough effect in the signal ratio in the repeat runs, not every such curve was filed as active; the % refers to the signal ratio)
How it was run: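 CRE-bla HEK293T cells were plated 18 h at 37 °C/5% CO2, pinned with compound in DMSO, then stimulated with NKH477 at 0.25 uM final for 3 h. LiveBLAzer B/G FRET substrate was added and plates incubated 2 h at room temperature.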

[19] = molecular target: Beta-2 adrenergic receptor (Homo sapiens) (UniProt P07550); assay: Adrenergic beta2 receptor (ADRB2) small molecule agonists, cell-based qHTS assay (AID 1963593);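 note: CHO cells stably overexpressing human ADRB2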
How it was run: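 CHO cells stably over-expressing ADRB2 were plated overnight at 37C, then dosed with compounds plus a stimulation mix containing 100uM IBMX and 25uM Ro-20-1724 for 0.5hr at room temperature. cAMP was measured by HTRF competition, 1hr.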

[20] = molecular target: D(2) dopamine receptor (Homo sapiens) (UniProt P14416); assay: Dopamine D2 receptor (DRD2) small molecule antagonists, cell-based qHTS assay (AID 1963595; active = well fitted inhibition curve with a large enough effect in the signal ratio in the repeat runs, with a control signal flat; the % refers to the signal ratio; note: potency is the fitted concentration of half-maximal effect)
How it was run: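 Readout: HTRF cAMP, cAMP-d2 competing with cellular cAMP for anti-cAMP cryptate, read after 1 h. Cells: DRD2-HEK293. Conditions: 0.1 mM Ro20-1724, 12 nM quinpirole, 200 nM NKH477, 30 min RT.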

Measured: Potency

Sequence of 5-hydroxytryptamine receptor 2A (Homo sapiens) (P28223 whole entry, looked up): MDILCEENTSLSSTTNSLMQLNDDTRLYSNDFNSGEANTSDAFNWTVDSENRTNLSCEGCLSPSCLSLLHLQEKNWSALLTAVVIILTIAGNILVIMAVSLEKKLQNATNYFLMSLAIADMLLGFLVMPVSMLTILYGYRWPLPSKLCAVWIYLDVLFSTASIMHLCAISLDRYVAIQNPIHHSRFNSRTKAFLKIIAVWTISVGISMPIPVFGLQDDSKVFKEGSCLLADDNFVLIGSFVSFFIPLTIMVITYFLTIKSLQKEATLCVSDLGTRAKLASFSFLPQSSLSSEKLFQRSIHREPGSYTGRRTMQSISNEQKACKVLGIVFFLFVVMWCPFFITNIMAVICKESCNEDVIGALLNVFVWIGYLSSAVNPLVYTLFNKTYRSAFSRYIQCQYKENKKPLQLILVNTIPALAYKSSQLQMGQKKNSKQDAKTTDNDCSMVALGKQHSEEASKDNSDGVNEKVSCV
Sequence of D(2) dopamine receptor (Homo sapiens) (P14416 whole entry, looked up): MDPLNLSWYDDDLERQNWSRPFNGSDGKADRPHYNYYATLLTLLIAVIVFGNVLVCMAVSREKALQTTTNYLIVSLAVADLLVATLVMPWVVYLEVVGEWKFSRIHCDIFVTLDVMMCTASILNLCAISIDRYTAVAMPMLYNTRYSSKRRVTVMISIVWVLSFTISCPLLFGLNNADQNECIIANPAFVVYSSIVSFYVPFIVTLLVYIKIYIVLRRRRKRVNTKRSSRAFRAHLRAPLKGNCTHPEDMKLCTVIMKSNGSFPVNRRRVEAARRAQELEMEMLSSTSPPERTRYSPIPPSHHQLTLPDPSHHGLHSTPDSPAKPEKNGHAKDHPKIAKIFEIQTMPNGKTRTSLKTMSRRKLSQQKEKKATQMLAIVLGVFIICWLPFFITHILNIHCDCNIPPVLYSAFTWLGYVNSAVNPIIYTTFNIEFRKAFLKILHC
Sequence of Muscarinic acetylcholine receptor M1 (Homo sapiens) (P11229 whole entry, looked up): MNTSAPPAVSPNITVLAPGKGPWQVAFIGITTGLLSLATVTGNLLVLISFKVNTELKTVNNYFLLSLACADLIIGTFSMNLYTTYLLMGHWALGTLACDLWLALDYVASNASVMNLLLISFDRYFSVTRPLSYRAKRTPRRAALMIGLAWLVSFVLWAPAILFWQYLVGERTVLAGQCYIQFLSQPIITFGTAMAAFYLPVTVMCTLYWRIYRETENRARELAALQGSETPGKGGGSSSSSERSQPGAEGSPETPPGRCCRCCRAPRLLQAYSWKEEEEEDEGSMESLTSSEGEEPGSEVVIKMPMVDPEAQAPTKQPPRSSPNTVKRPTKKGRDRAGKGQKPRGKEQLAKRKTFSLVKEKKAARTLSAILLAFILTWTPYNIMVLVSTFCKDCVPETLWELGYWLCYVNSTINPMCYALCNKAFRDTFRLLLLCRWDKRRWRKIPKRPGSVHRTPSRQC
Sequence of Gonadotropin-releasing hormone receptor (Homo sapiens) (P30968 whole entry, looked up): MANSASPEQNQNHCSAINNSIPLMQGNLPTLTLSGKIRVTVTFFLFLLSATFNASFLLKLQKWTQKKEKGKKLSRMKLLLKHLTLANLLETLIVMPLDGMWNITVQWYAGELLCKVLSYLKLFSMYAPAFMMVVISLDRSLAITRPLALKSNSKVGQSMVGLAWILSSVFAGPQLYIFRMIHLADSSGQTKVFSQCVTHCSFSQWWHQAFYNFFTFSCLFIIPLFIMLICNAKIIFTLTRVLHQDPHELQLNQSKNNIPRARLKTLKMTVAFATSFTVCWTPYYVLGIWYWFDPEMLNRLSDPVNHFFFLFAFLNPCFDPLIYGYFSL
Sequence of KiSS-1 receptor (Homo sapiens) (Q969F8 whole entry, looked up): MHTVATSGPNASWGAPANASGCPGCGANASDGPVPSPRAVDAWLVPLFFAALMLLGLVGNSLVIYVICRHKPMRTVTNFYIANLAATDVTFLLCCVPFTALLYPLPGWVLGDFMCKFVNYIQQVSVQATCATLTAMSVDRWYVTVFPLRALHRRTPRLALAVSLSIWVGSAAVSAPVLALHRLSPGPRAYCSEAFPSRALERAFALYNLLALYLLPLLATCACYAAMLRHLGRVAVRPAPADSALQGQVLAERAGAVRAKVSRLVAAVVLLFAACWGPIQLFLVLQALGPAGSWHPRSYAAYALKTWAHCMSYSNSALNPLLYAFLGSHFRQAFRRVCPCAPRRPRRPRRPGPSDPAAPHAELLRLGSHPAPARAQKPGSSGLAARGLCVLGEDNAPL
Sequence of Beta-2 adrenergic receptor (Homo sapiens) (P07550 whole entry, looked up): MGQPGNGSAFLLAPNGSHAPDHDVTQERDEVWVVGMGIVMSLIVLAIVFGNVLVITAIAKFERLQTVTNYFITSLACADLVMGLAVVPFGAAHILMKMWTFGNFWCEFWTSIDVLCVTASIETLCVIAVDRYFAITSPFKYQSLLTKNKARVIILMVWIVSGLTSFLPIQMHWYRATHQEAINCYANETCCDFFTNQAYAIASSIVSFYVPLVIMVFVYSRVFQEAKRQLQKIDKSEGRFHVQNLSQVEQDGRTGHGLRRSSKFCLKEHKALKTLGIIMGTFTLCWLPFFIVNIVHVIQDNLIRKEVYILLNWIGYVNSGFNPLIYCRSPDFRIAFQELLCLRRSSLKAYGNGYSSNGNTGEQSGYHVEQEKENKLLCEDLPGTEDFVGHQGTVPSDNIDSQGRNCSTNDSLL

CCCC1CCCC(=O)O1 (centres undefined)
not listed: [17] | [18] | [19] | [20]
inactive: all other assays above

C[C@]12CCC(=O)C=C1CC[C@@H]1[C@@H]2[C@@H](O)C[C@@]2(C)[C@H]1CC[C@]2(O)C(=O)COC(=O)CCC(=O)O
not listed: [14]
inactive: all other assays above

CCCCCCCC1CCCC1=O (centres undefined)
not listed: [13] | [19]
inactive: all other assays above

NC(=O)N(O)[C@@H]1C=C[C@H](Oc2cccc(Oc3ccc(F)cc3)c2)C1
active: [2] 61.1 µM
not listed: [16] | [17] | [18] | [19]
inactive: all other assays above

Cc1cc(O)c(C(C)(C)C)cc1Sc1cc(C(C)(C)C)c(O)cc1C
active: [1] 13.7 µM | [8] 9.11 µM | [9] 20.4 µM | [10] 5.75 µM | [12] 43.6 µM | [13] 26.5 µM | [14] 48.9 µM | [15] 27.3 µM | [20] 21.6 µM
inactive: [2] | [3] | [4] | [5] | [6] | [7] | [11] | [16]

COCCCN1CCC(NC(=O)c2cc(Cl)c(N)c3c2OCC3)CC1
not listed: [14] | [18]
inactive: all other assays above

CCCCCCCCCCC(=O)O
not listed: [17] | [19]
inactive: all other assays above

Nc1ccc(C(=O)OCC(O)CO)cc1 (centres undefined)
not listed: [14] | [19]
inactive: all other assays above

CC1=CC[C@H](C(C)C)C=C1
not listed: [17] | [18]
inactive: all other assays above

CC(C)OC(=O)c1ccccc1
not listed: [14] | [19]
inactive: all other assays above

CCC1CCC(CCC(=O)O)C1 (centres undefined)
not listed: [17] | [19]
inactive: all other assays above

O=C(NC1CCN(CCc2c[nH]c3ccccc23)CC1)c1ccccc1
active: [11] 0.46 µM | [15] 13.3 µM | [20] 0.596 µM
not listed: [17] | [18] | [19]
inactive: all other assays above

O=C(CCCCCCCCc1cccnc1)N1CCC(C=C(c2ccccc2)c2ccccc2)CC1
active: [1] 15.4 µM
not listed: [13] | [17] | [19]
inactive: all other assays above

CC(=O)O[C@@H]1C(=O)O[C@@H]2[C@H]1OC(=O)[C@@H]2OC(C)=O
active: [2] 29.8 µM | [12] 0.756 µM
not listed: [13] | [17]
inactive: all other assays above

Cc1cc(C)c(NC(=O)CN(CC(=O)O)CC(=O)O)c(C)c1Br
not listed: [15] | [16] | [17]
inactive: all other assays above

C1CC(COCC2CO2)CCC1COCC1CO1 (centres undefined)
active: [2] 61.1 µM
not listed: [17] | [18] | [19]
inactive: all other assays above

CCn1nc(Cc2ccccc2)cc1C1CCN(C[C@H]2C[C@H](N(C)[C@@H](C(=O)O)C(C)C)C[C@@H]2c2cccc(F)c2)CC1
not listed: [17] | [18] | [19]
inactive: all other assays above

COc1ccc(-c2coc3cc(O)ccc3c2=O)cc1
not listed: [17] | [18]
inactive: all other assays above

Cc1cc(O)c2c(c1)C(=O)c1cccc(O)c1C2=O
active: [2] 8.43 µM
not listed: [17]
inactive: all other assays above

O=C(O)CCCCCCC(=O)O
not listed: [13]
inactive: all other assays above

O=C(C1CCCCC1)N1CC(=O)N2CCCc3ccccc3C2C1 (centres undefined)
not listed: [14] | [17] | [18] | [19]
inactive: all other assays above

CC(=O)Nc1ccn(C2COC(COC(=O)c3ccccc3)O2)c(=O)n1 (centres undefined)
not listed: [17] | [18] | [19]
inactive: all other assays above

Oc1ccc(-c2ccc(O)cc2)cc1
active: [2] 30.8 µM
not listed: [17] | [19]
inactive: all other assays above

c1ccc(C(O[C@H]2CCCN(CCc3ccc4c(c3)OCO4)C2)c2ccccc2)cc1
active: [11] 9.18 µM
not listed: [13] | [15] | [19]
inactive: all other assays above

Cc1oc(-c2ccccc2)nc1CCC(=O)c1ccc(CC2SC(=O)NC2=O)cc1 (centres undefined)
not listed: [17] | [18] | [19]
inactive: all other assays above

Clc1nc(C(Cl)(Cl)Cl)c(Cl)c(Cl)c1Cl
active: [1] 48.6 µM | [2] 21.7 µM
not listed: [17] | [18] | [19]
inactive: all other assays above

O=C(OCCCCCCOC(=O)c1ccccc1)c1ccccc1
active: [2] 68.6 µM
not listed: [13] | [19]
inactive: all other assays above

O=C(O)c1cccc(N(Cc2cccnc2)c2ccc(OC(F)F)c(OC(F)F)c2)c1
not listed: [16] | [17] | [18] | [20]
inactive: all other assays above
